Laboratory results as given in PubChem BioAssay AID493065 (National Center for Advancing Translational Sciences (NCATS), 2011).
Some of the results follow. Results filed as inconclusive are left out. Values without a mark were called inactive. Calls of active or inactive are those of the source. Calls come from the whole dose curve; as a rule, active = well fitted activation curve with a large enough effect; inconclusive = small, poorly fitted or top-dose-only effect; inactive = flat fitted curve, though single readings scatter.

Test: Parental Cell Counter Screen Assay for Epigenetic Modulators: Hit Validation
Details: mouse c127i parental cells, 30 h; Potency: fluorescent cell count; fluorescent cell count: active compounds read high, concentration not given here
Description: NIH Molecular Libraries Screening Centers Network [MLSCN] NIH Chemical Genomics Center [NCGC] MLSCN Grant: 1 X01 MH079860-01 Assay Provider: Elisabeth D. Martinez, University of Texas SW Medical Center NCGC Assay Overview: This assay is a counter screen for the Locus Derepression (LDR) assay (PubChem AID 1865). The LDR assay detects the derepression of a GFP reporter that is stably integrated in a region of the genome of murine c127i mammary cells that is presumably silenced. Compounds that cause derepression of the locus to express GFP are identified by enumerating GFP positive cells using a laser-scanning microplate cytometer. […] Compounds active in the parental c127i cells are likely fluorescent.
NCGC Assay Protocol Summary: Three hundred cells in 5 uL per well were dispensed into black, clear-bottom 1536-well plates. Twenty-three nL compound was transferred to the assay plate and cells were incubated 30 hours at 37 C. Medium was removed, cells were washed two times with PBS, and fluorescent cells were enumerated as objects between the sizes of 20 to 120 um width and depth using a laser-scanning microplate imager (Acumen Explorer Ex3, TTP Labtech). For further details, see Johnson, RL, Huang, W, Jadhav, A, Austin, CP, Inglese, J, Martinez, ED (2008). A quantitative high-throughput screen identifies potential epigenetic modulators of gene expression. Anal Biochem 375: 237-48.

Structure (SMILES) | fluorescent cell count | Potency
Cc1ccc(/C=N/NC(=S)Nc2cccc(S(=O)(=O)N(C)C)c2)o1 | 2% | –
Cc1cccn2c(=O)c(/C=C3\SC(=S)N(CC(C)C)C3=O)c(NCCCOC(C)C)nc12 | – | 2.51 µM (active)
